Assay [1] in a line: Quantitative High-Throughput drug screen in 47 multiple myeloma cell lines against the NCATS MIPE library collection: XG1_PLB cell viability assay (AID 1919866). Also: nearly all actives have a fitted effect of over 35% in size. The essentials:
(§1)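 ATP-based CellTiter-Glo luminescence after 48 h drug exposure (37 °C, 5% CO2) of 500 myeloma cells per well. DMSO-only wells set 100% viability, media-only wells 0%; MIPE 4.0 library added by pin tool.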

Assay [2] is described as follows: Quantitative High-Throughput drug screen in 47 multiple myeloma cell lines against the NCATS MIPE library collection: PE2_PLB cell viability assay (AID 1919869). Also: nearly all actives have a fitted effect of over 35% in size. The gist of the method:
as §1

A short description of assay [3]: Quantitative High-Throughput drug screen in 47 multiple myeloma cell lines against the NCATS MIPE library collection: PCM6_Riken cell viability assay (AID 1919870). Also: nearly all actives have a fitted effect of over 30% in size. The gist of the method:
as §1

Assay [4] in a line: Quantitative High-Throughput drug screen in 47 multiple myeloma cell lines against the NCATS MIPE library collection: OPM2_DSMZ cell viability assay (AID 1919872). Also: nearly all actives have a fitted effect of over 30% in size. The essentials:
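Approved and investigational drugs from MIPE 4.0 were added by pin tool to 500 cells per well. After 48 hours at 37C, ATP-based CellTiter-Glo luminescence indicated remaining viability.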

Assay [5] can be described thus: Quantitative High-Throughput drug screen in 47 multiple myeloma cell lines against the NCATS MIPE library collection: RPMI8226_ATCC cell viability assay (AID 1919871). Also: nearly all actives have a fitted effect of over 30% in size. The essentials:
as §1

Assay [6] in a line: Quantitative High-Throughput drug screen in 47 multiple myeloma cell lines against the NCATS MIPE library collection: KMS11_JCRBsus cell viability assay (AID 1919873). Also: nearly all actives have a fitted effect of over 50% in size. The essentials: as §1
Assay [7] is described as follows: Quantitative High-Throughput drug screen in 47 multiple myeloma cell lines against the NCATS MIPE library collection: KMS28BM_JCRB cell viability assay (AID 1919874). Also: nearly all actives have a fitted effect of over 35% in size. The essentials: as §1
Assay [8] is described as follows: Quantitative High-Throughput drug screen in 47 multiple myeloma cell lines against the NCATS MIPE library collection: VP6_DJ cell viability assay (AID 1919867). Also: nearly all actives have a fitted effect of over 40% in size. The essentials: as §1
Assay [9] can be described thus: Quantitative High-Throughput drug screen in 47 multiple myeloma cell lines against the NCATS MIPE library collection: UTMC2_PLB cell viability assay (AID 1919868). Also: nearly all actives have a fitted effect of over 55% in size. The gist of the method:
as §1

Results on 27 molecules are retold here after PubChem BioAssay (NCATS).

Inconclusive results are not listed. Activity calls are given as the source filed them. Calls follow the shape of the dose curve; as a rule, active = well fitted cell-killing curve with a large enough effect; inconclusive = small, poorly fitted or top-dose-only effect, or effect the other way; inactive = no such curve, though single readings can be large or run the other way. Peptide text beside a SMILES is read from it.
Potency is read from the fitted curve at half-maximal effect.

For the molecule `COC(=O)[C@H](Cc1ccccc1)NC(=O)[C@@H](N)CC(=O)O` (H-Asp-Phe-OMe), the Potency result in [1], in assay [2], in [3] and in assay [4] was “inactive” throughout.

Take `Cc1cc(=O)oc2cc(O)ccc12`: the Potency entry in [1], in [2], in assay [5], in assay [4], in [6] and in [7] was “inactive” throughout.

Regarding `CC1Cc2ccccc2N1NC(=O)c1ccc(Cl)c(S(N)(=O)=O)c1` (stereo not drawn), the Potency entry in [1], in assay [2], in assay [3], in [5], in [4] and in assay [6] was “inactive” throughout. In addition, in assay [7], the Potency is 1.05 µM (active).

For `Cc1nccn1CC1CCc2c(c3ccccc3n2C)C1=O` (stereo not drawn), the Potency entry in assay [8], in [2], in assay [3] and in [4] was “inactive” in each case. In assay [7], the Potency was 2.64 µM (active).

For the molecule `O=C(CS(=O)Cc1ccco1)NCC=CCOc1cc(CN2CCCCC2)ccn1` (stereo not drawn), in assay [8], the Potency was 16.6 µM (active). Also, the Potency entry in assay [2], in assay [4], in assay [6] and in [7] was “inactive” in each case.

With `COC(=O)C1=C(C)NC(C)=C(C(=O)OC(C)C)C1c1cccc2nonc12` (stereo not drawn), the Potency is 26.4 µM (active) in assay [8], 20.9 µM (active) in assay [2] and 26.4 µM (active) in assay [3]. Moreover, the Potency result in assay [4] was “inactive”.

Take `C[C@]12CCC(=O)C=C1CC[C@@H]1[C@H]2[C@@H](O)C[C@@]2(C)[C@H]1CC[C@]2(O)C(=O)CO`: the Potency in assay [8] is 14.8 µM (active); in assay [5], 0.418 µM (active); in assay [6], 0.187 µM (active). For the same molecule, the Potency entry in assay [2], in assay [4] and in [7] was “inactive” each time.

For the molecule `NCCCCNCCCN`, the Potency in [8] was 26.4 µM (active); in [2] it was 16.6 µM (active); in [3], 16.6 µM (active); in [5], 23.5 µM (active); in assay [4] it was 20.9 µM (active). Moreover, the Potency result in assay [7] is “inactive”.

For `O=c1oc2cc(O)ccc2s1`, the Potency entry in assay [8], in assay [9], in assay [2], in assay [4], in assay [6] and in assay [7] was “inactive” throughout.

On to `N=C(N=C(N)N)N1CCOCC1`, for which the Potency result in assay [8], in assay [9], in assay [2], in assay [4], in assay [6] and in [7] was “inactive” in each case.

As for `CC(C)c1ccc2c(c1)c(SC(C)(C)C)c(CC(C)(C)C(=O)O)n2Cc1ccc(Cl)cc1`, the Potency in assay [1] was 23.5 µM (active). In [4], the Potency entry was “inactive”.

As for `CC(C)(S)[C@@H](N)C(=O)O`, the Potency result in assay [8], in assay [2], in assay [3], in assay [5], in [4] and in assay [6] was “inactive” in each case.

On to `Cc1cc(Cl)ccc1OCCCC(=O)NO`, for which the Potency is 3.72 µM (active) in assay [8], 9.35 µM (active) in assay [9], 7.43 µM (active) in assay [2] and 2.35 µM (active) in [3]. Besides, in assay [4], the Potency result was “inactive”.

In the case of `Cc1ncc([N+](=O)[O-])n1CC(C)O` (stereo not drawn), the Potency in assay [8] and in assay [9] was 18.7 µM (active) each time. Moreover, the Potency result in assay [4], in assay [6] and in assay [7] was “inactive” in each case.

Consider `Cc1cc(C2CCCCC2)n(O)c(=O)c1`, for which the Potency in assay [8] was 8.33 µM (active); in assay [2], 8.33 µM (active); in assay [3] it was 8.33 µM (active); in [6], 5.26 µM (active).

On to `N=C(N)c1ccc2cc(OC(=O)c3ccc(N=C(N)N)cc3)ccc2c1`, for which the Potency in assay [8] was 5.26 µM (active); in assay [2], 10.5 µM (active); in [4], 10.5 µM (active); in assay [7] it was 5.9 µM (active). The Potency entry in [3] is “inactive”.

On to `CN(C)C(=O)[C@H](O)[C@H](Cc1ccccc1)NC(=O)c1cc2cc(Cl)ccc2[nH]1`, for which the Potency is 7.43 µM (active) in [8]; 3.32 µM (active) in assay [9]; 2.64 µM (active) in [2]; 8.33 µM (active) in assay [3]; 14.8 µM (active) in assay [4]; 16.6 µM (active) in assay [6].

Regarding `Cc1cc(=O)c2c(O)c3c(O)cc(=O)c4c3c3c(cc(O)c1c23)C(C)(C)C=4O`, the Potency is 0.469 µM (active) in assay [8]; 0.296 µM (active) in [9]; 0.296 µM (active) in [2]; 1.87 µM (active) in [3]; 1.48 µM (active) in assay [5]; 13.2 µM (active) in assay [4].

With `O=C(O)c1cccnc1Nc1cccc(C(F)(F)F)c1`, the Potency in [8] was 3.32 µM (active). The Potency entry in assay [9], in [3], in assay [5], in [4], in assay [6] and in assay [7] was “inactive” each time.

Turning to `Nc1ccn([C@@H]2O[C@H](CO)[C@@H](O)C2O)c(=O)n1` (stereo partly drawn), the Potency entry in assay [8], in assay [2], in assay [3], in assay [4] and in [7] was “inactive” each time. Further, the Potency in assay [6] was 14.8 µM (active).

On to `O=P(O)(O)C(O)(Cn1ccnc1)P(=O)(O)O`, for which the Potency in assay [8] is 6.45 µM (active). Also, the Potency result in assay [2], in assay [3], in [4], in assay [6] and in assay [7] was “inactive” throughout.

As to `CCN(CC)C(=S)SSC(=S)N(CC)CC`, the Potency was 0.001 µM (active) in assay [8]; 0.0118 µM (active) in [9]; 0.001 µM (active) in assay [3]; 0.0187 µM (active) in [5]; 0.0418 µM (active) in [4]; 0.003 µM (active) in assay [6]. The Potency in assay [7] is 0.0019 µM (active).

Turning to `CCCCCCCCCCCCCCCCCCCCCCO`, the Potency result in assay [8], in assay [2], in [3], in assay [5], in [4] and in [7] was “inactive” each time.

As for `Oc1ccc(-c2nc(-c3ccc(F)cc3)c(-c3ccncc3)[nH]2)cc1`, the Potency in [8] is 16.6 µM (active); in [2], 26.4 µM (active); in assay [3], 20.9 µM (active).

As to `CC(C)C[C@H](NC(=O)[C@H](Cc1ccccc1)NC(=O)c1cnccn1)B(O)O`, the Potency was 0.0074 µM (active) in [8]; 0.148 µM (active) in assay [9]; 0.0105 µM (active) in assay [3]; 0.0187 µM (active) in assay [5]; 0.0264 µM (active) in [4]; 0.0083 µM (active) in assay [6]. For the same molecule, the Potency in assay [7] is 0.0132 µM (active).

`CC(=O)N1CCN(c2ccc(OC[C@H]3CO[C@](Cn4ccnc4)(c4ccc(Cl)cc4Cl)O3)cc2)CC1`: the Potency was 11.8 µM (active) in assay [8], 14.8 µM (active) in assay [2], 18.7 µM (active) in [4] and 18.7 µM (active) in [6]. In addition, the Potency entry in assay [9] is “inactive”.

Regarding `Nc1nc(Cl)nc2c1ncn2[C@H]1C[C@H](O)[C@@H](CO)O1`, the Potency was 3.72 µM (active) in assay [8]; 2.35 µM (active) in assay [9]; 14.8 µM (active) in assay [2]; 5.26 µM (active) in assay [6]; 4.18 µM (active) in [7]. Further, the Potency result in assay [5] and in assay [4] was “inactive” each time.
